This passage reports growth inhibition, inhibition and outcome results from PubChem BioAssay.

Structures are written as SMILES. Values without a mark were called inactive. For some of these results: Results with a measured potency or affinity are listed apart. The source made the active and inactive calls. Unless noted, no rule for the calls is given here.

A short description of test [1]: antimalarial activity against Dd2 strain (AID 2302;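 active = growth inhibition above 50% at the single 2 µM test dose, taken to imply half-maximal potency below 2 µM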;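 also: 0% = DMSO untreated growth and 100% = chloroquine plus artemisinin killed control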). Conditions: P. falciparum Dd2 in RBCs, LDH growth readout, 72 h; at 2 µM; stronger effect = higher value.
Test [2] can be described thus: human hepatoma cell viability loss – ATP luminescence, cytotoxicity control for P. falciparum antimalarial project, primary screen (AID 2303;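 active = inhibition above 50%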;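 also: 0% = DMSO wells and 100% = digitonin-killed cells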). Particulars: HepG2 viability, 24-48 h, at 10 µM, stronger effect = higher value.
The target in test [3] is L-lactate dehydrogenase (Plasmodium falciparum (isolate CDC / Honduras)) (UniProt Q27743). Kind of test: PfLDH activity inhibition – cell lysate, 3D7 strain, counter-screen for P. falciparum growth inhibition project (AID 2304).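 Also: 0% = vehicle and 100% = reference inhibitor.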 Particulars: P. falciparum 3D7 crude extract, LDH APAD/NBT absorbance; at 2 µM; stronger effect = higher value.
Chain of L-lactate dehydrogenase (Plasmodium falciparum (isolate CDC / Honduras)) (Q27743 whole entry, looked up): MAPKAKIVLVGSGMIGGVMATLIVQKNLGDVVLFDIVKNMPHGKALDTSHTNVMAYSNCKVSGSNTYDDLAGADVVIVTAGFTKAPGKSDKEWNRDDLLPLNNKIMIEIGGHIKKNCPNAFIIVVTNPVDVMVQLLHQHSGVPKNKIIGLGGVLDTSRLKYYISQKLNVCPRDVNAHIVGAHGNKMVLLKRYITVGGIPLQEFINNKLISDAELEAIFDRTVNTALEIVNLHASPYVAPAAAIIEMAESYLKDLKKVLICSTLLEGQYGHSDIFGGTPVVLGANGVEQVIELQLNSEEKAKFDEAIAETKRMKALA
A short description of test [4]: inhibition of 3D7 malaria parasite growth – strain 3D7 (AID 2306).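 Also: 0% = DMSO wells and 100% = chloroquine plus artemisinin control wells.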 Conditions: P. falciparum 3D7 erythrocytic growth, LDH absorbance, 72 h; at 2 µM; stronger effect = higher value.
Test [5] addresses Calcium-dependent protein kinase 1 (Plasmodium falciparum (isolate 3D7)) (UniProt P62344). Nature of the test: PfCDPK1 kinase inhibitors, biochemical, TCAMS library (AID 1159585; cut-off not given, nearly all actives have IC50 up to about 0.98 µM;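 also: inhibitors leave more ATP so luminescence rises with inhibition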). Conditions: recombinant PfCDPK1, Kinase-Glo ATP depletion luminescence.
For test [6], the target named is Plasmodium falciparum protein kinase 6 (PK6, PF3D7_1337100) (UniProt Q8IDW1). Nature of the test: PfPK6 kinase inhibitors, biochemical, TCAMS library (AID 1159586). Conditions: recombinant PfPK6, Kinase-Glo ATP depletion luminescence. A general note: Kinase-Glo reads ATP consumption through a luciferase reaction.
Chain of Plasmodium falciparum protein kinase 6 (PK6, PF3D7_1337100) (Q8IDW1 1-305): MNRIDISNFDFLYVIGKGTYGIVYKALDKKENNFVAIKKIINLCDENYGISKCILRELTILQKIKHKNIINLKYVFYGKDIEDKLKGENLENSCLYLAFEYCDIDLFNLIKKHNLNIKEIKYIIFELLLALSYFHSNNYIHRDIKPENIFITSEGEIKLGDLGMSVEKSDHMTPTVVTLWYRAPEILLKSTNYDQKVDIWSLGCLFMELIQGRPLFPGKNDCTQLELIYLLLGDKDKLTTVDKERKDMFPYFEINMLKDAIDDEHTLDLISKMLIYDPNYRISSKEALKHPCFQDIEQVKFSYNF
Test [7] concerns the target Protein kinase 7 (PK7), Plasmodium falciparum 3D7 (PF3D7_0213400) (UniProt Q7YTF7). Kind of test: inhibition of Plasmodium PK7 catalytic activity – biochemical, TCAMS antimalarial set, Kinase-Glo luminescence (AID 1159587). Conditions: recombinant PfPK7, Kinase-Glo ATP depletion luminescence.
In test [8] the target is Calcium-dependent protein kinase 4 (Plasmodium falciparum (isolate 3D7)) (UniProt Q8IBS5). Nature of the test: PfCDPK4 kinase inhibitors, biochemical, TCAMS library (AID 1159588; cut-off not given, nearly all actives have IC50 up to about 0.91 µM). Particulars: recombinant PfCDPK4, Kinase-Glo ATP depletion luminescence.
Chain of Calcium-dependent protein kinase 4 (Plasmodium falciparum (isolate 3D7)) (Q8IBS5 whole entry, looked up): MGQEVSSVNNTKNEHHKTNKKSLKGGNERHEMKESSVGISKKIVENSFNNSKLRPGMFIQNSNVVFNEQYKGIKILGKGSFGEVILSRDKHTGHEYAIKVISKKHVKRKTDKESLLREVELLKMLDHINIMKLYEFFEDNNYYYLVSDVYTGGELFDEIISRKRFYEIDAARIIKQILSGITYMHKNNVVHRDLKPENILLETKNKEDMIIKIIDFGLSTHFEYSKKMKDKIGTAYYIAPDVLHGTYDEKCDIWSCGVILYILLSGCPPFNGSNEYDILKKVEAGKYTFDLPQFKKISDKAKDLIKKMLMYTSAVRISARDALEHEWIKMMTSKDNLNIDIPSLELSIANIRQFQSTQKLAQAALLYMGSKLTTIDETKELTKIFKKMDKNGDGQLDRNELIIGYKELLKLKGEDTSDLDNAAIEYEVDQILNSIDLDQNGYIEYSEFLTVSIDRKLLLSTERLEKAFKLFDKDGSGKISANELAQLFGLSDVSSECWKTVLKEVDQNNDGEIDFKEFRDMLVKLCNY

Chain of Calcium-dependent protein kinase 1 (Plasmodium falciparum (isolate 3D7)) (P62344 whole entry, looked up): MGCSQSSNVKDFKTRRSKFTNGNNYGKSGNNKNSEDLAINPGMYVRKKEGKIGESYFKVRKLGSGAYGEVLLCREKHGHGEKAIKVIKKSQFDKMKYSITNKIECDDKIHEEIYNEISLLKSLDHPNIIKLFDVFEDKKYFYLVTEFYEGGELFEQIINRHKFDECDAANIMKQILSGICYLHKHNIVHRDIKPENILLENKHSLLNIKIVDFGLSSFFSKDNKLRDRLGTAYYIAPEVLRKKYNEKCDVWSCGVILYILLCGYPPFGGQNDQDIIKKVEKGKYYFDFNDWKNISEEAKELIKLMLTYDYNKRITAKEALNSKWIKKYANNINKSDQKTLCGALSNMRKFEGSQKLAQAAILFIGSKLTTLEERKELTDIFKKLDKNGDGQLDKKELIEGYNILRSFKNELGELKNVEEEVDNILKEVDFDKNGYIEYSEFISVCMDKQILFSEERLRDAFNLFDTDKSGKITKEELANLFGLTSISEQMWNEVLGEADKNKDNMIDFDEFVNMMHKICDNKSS
Chain of Protein kinase 7 (PK7), Plasmodium falciparum 3D7 (PF3D7_0213400) (Q7YTF7 1-343): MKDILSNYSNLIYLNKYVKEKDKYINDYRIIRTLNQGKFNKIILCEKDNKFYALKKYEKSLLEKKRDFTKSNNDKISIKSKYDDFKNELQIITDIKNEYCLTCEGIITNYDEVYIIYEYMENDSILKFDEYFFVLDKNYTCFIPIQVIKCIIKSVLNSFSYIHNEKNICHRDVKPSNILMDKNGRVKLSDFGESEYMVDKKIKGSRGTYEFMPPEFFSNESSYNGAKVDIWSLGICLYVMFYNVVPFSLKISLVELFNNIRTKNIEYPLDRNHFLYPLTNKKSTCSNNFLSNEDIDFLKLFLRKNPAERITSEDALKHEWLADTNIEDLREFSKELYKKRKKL

The inhibition is the change of the read-out against control, counted positive when it falls. For the compound `COC(=O)Cc1ccc(N)c2ccccc12`, the growth inhibition is -1% in test [1] and 98% (active) in test [4]. Besides, the inhibition in test [2] was 2%; in test [3], -1%. Also, the outcome in test [5], in test [6], in test [7] and in test [8] was inactive.
Turning to `Cc1cc(NC(=O)c2ccc(S(=O)(=O)N(Cc3ccccc3)C(C)C)cc2)no1`, the growth inhibition in test [1] was 67% (active); in test [4] it was 87% (active). Moreover, the values for the inhibition in test [2] and in test [3] were -6% and -1%, respectively. The result in test [5], in test [6], in test [7] and in test [8] was inactive.
`CC(CCCCCC(=O)Nc1ccc(CC(C)NCCc2cccc(Cl)c2)cc1)NCCc1cccc(Cl)c1` (stereo not given): the results for the growth inhibition in test [1] and in test [4] were 37% and 91% (active), respectively. Further, the figures for the inhibition in test [2] and in test [3] were 99% (active) and 1%, respectively. Moreover, the result in test [5], in test [6], in test [7] and in test [8] was inactive.
For the compound `CN(C)C(=O)c1cc(CNCc2ccccc2)ccc1-c1cccc(CNCc2ccc(-c3ccccc3)cc2)c1`, the growth inhibition in test [1] was 12%; in test [4] it was 90% (active). In addition, the results for the inhibition in test [2] and in test [3] were 27% and -3%, respectively. The outcome in test [5], in test [6], in test [7] and in test [8] was inactive.
With `Cc1sc(CNCCCNc2cc(=O)c3ccccc3[nH]2)c(I)c1C`, the growth inhibition was 48% in test [1] and 94% (active) in test [4]. In addition, the inhibition in test [2] was -10%; in test [3], -4%. The outcome in test [5], in test [6], in test [7] and in test [8] was inactive.
Take `c1ccc2c(CNc3ccnc(NCc4cccc5ccccc45)n3)cccc2c1`: the growth inhibition is 71% (active) in test [1] and 99% (active) in test [4]. The values for the inhibition in test [2] and in test [3] were 51% (active) and 3%, respectively. For the same compound, the outcome in test [5], in test [6], in test [7] and in test [8] was inactive.
In the case of `C[C@@H](CC1CCCCC1)NCc1cccc(NS(=O)(=O)c2ccc(O)c(-c3ccno3)c2)c1`, the growth inhibition in test [1] is 4%; in test [4] it was 88% (active). The values for the inhibition in test [2] and in test [3] were -2% and -6%, respectively. For the same compound, the result in test [5], in test [6], in test [7] and in test [8] was inactive.
For `COc1cc2nc(NCCc3ccccc3)nc(NCc3ccc(C#N)cc3)c2cc1OC`, the growth inhibition in test [1] and in test [4] was 100% (active) in each case. Further, the inhibition in test [2] was 52% (active); in test [3] it was 0%. The outcome in test [5], in test [6], in test [7] and in test [8] was inactive.
As for `COc1cc2ncnc(Nc3ccc(OCc4ccccc4)c(I)c3)c2cc1OC`, the growth inhibition in test [1] is 62% (active); in test [4], 98% (active). For the same compound, the inhibition was 11% in test [2] and 5% in test [3]. The result in test [5], in test [6], in test [7] and in test [8] was inactive.
Consider `CCN1CCCC(CNC(=O)/C(=C/C=C/c2cc3cc(Cl)c(Cl)cc3[nH]2)OC)C1` (stereo not given), for which the growth inhibition in test [1] is 89% (active); in test [4] it was 93% (active). The inhibition is 33% in test [2] and -1% in test [3]. The outcome in test [5], in test [6], in test [7] and in test [8] was inactive.
Consider `O=C(Nc1cccc(-c2ccc(-c3nc4ccc(C(F)(F)F)cc4[nH]3)cc2)c1)c1cnc[nH]1`, for which the growth inhibition in test [1] is 21%; in test [4], 91% (active). Further, the inhibition in test [2] is 16%; in test [3], -3%. For the same compound, the outcome in test [5], in test [6], in test [7] and in test [8] was inactive.
For the compound `Cc1cc(N(C)CCCN2CCCCC2)nc(Nc2ccc(Cl)cc2)n1`, the growth inhibition in test [1] was 82% (active); in test [4] it was 101% (active). Besides, the figures for the inhibition in test [2] and in test [3] were 7% and -3%, respectively. Further, the outcome in test [5], in test [6], in test [7] and in test [8] was inactive.
`COc1ccc2nccc(N3CCC(SCCNS(=O)(=O)c4ccc5c(c4)NC(=O)CS5)C3)c2n1` (stereo not given): the results for the growth inhibition in test [1] and in test [4] were 17% and 99% (active), respectively. Moreover, the inhibition is 20% in test [2] and -5% in test [3]. Also, the outcome in test [5], in test [6], in test [7] and in test [8] was inactive.
Take `CCOc1ccccc1CON1C(N)=NC(N)=NC1(C)C`: the results for the growth inhibition in test [1] and in test [4] were 1% and 90% (active), respectively. Further, the inhibition in test [2] is 66% (active); in test [3], -2%. The outcome in test [5], in test [6], in test [7] and in test [8] was inactive.
With `COc1cc(CNCCCCCCNCc2cc(OC)cc3ccccc23)c2ccccc2c1`, the growth inhibition in test [1] is 94% (active); in test [4] it was 100% (active). For the same compound, the figures for the inhibition in test [2] and in test [3] were 57% (active) and -5%, respectively. The result in test [5], in test [6], in test [7] and in test [8] was inactive.
As for `COc1ccc(CNC(=O)NC2CCN(c3ccnc(Nc4cc(OC)c(OC)c(OC)c4)n3)C2)cc1` (stereo not given), the growth inhibition was 90% (active) in test [1] and 91% (active) in test [4]. The inhibition in test [2] was -2%; in test [3] it was 3%. The result in test [5], in test [6], in test [7] and in test [8] was inactive.
As for `COc1ccc2c(NN=Cc3ccc([N+](=O)[O-])cc3)ccnc2c1`, the growth inhibition in test [1] was 98% (active); in test [4] it was 100% (active). For the same compound, the inhibition in test [2] and in test [3] was -1% each time. The outcome in test [5], in test [6], in test [7] and in test [8] was inactive.
As for `COc1ccc(-c2ccc(NC(=O)c3cccc(Cl)c3)cc2)cc1CN1CCN(C)CC1`, the figures for the growth inhibition in test [1] and in test [4] were 33% and 90% (active), respectively. In addition, the inhibition in test [2] is 42%; in test [3] it was -2%. The outcome in test [5], in test [6], in test [7] and in test [8] was inactive.
In the case of `CCc1nc(N)nc(N)c1-c1ccc(F)cc1`, the figures for the growth inhibition in test [1] and in test [4] were -3% and 96% (active), respectively. Besides, the figures for the inhibition in test [2] and in test [3] were 52% (active) and -2%, respectively. Further, the outcome in test [5], in test [6], in test [7] and in test [8] was inactive.
In the case of `CCCCc1ccc(C(=O)Nc2ccc3nc(N4CCN(CC)CC4)cc(C)c3c2)cc1`, the growth inhibition in test [1] is 13%; in test [4], 91% (active). For the same compound, the inhibition in test [2] was 32%; in test [3], 4%. For the same compound, the result in test [5], in test [6], in test [7] and in test [8] was inactive.
